High-throughput results: PubChem BioAssay, National Center for Advancing Translational Sciences (NCATS)
TRHR enhancer = qHTS for Small Molecule Agonists and Allosteric Enhancers of Human TRH Receptor: Primary Screen for Enhancers. Thyrotropin-releasing hormone receptor (Homo sapiens), P34981. TRHR cells, fluo-8 calcium fluorescence, EC20 TRH enhancement. 360,000 tested, 0.66% active. enhancement, % at 2 µM; in the data active = enhancement above about 30%; note: 0% is about no effect
Target sequence (P34981 whole entry, looked up): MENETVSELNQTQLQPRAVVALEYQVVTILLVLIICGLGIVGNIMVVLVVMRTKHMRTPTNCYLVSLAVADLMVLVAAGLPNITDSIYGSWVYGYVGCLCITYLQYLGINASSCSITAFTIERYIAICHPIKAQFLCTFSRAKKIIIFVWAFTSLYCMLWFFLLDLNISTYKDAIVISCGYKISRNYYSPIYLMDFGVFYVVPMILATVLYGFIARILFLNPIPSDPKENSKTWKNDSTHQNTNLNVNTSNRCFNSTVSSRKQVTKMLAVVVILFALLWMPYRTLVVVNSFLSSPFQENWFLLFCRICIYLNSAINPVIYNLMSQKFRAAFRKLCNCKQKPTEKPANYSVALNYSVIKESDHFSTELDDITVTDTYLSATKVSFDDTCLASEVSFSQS
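TRHR-expressing cells loaded with fluo-8 calcium dye were read kinetically (ex 480/em 530) during compound addition, then stimulated with an EC20 of TRH (10 nM final). Enhancement of the Gq-mediated intracellular calcium response was scored.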
D1 potentiator = Potentiators of Human D1 Dopamine Receptor: qHTS; D(1A) dopamine receptor (Homo sapiens), P21728; 360,000 tested, 0.036% active; HEK293 TREx D1 cells, calcium flux, dopamine EC20 potentiation; potentiation, % at 10 µM; AID 504651, 2011; in the data active = potentiation above about 30%; note: 0% is about no effect
D1 agonist = Allosteric Agonists of the Human D1 Dopamine Receptor: qHTS; D(1A) dopamine receptor (Homo sapiens), P21728; 360,000 tested, 1% active; AID 504660, 2011; activation, % at 2 µM; HEK293 T-REx D1 cells, calcium flux, agonist mode; note: 0% is about no effect
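Agonism was scored from calcium flux recorded over 180 s (1 read/s) after pintool compound addition, following a 10-cycle baseline. Cells were inducible force-coupled HEK293 TREx D1, plated overnight at 30 C and loaded with no-wash calcium dye.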
D1 antag = Antagonist of Human D 1 Dopamine Receptor: qHTS | D(1A) dopamine receptor (Homo sapiens), P21728 | HEK293 TREx D1 cells, calcium flux, dopamine EC80; active compounds read low | activity change, negative = inhibition, % at 10 µM | 360,000 tested, 3.2% active | AID 504652, 2011; in the data active = activity change below about -30%; note: % is set by controls: 0 for no effect and ±100 for the full control effect
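Inducible Hek293 Trex D1 cells (tetracycline, overnight, 30 C). Calcium dye 30–90 min RT. Antagonist mode: EC80 dopamine added after 180 s compound read.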
TRHR ag = qHTS for Small Molecule Agonists and Allosteric Enhancers of Human TRH Receptor: Primary Screen for Agonists; Thyrotropin-releasing hormone receptor (Homo sapiens), P34981; TRHR cells, calcium flux fluo-8, FDSS agonist mode; activation, % at 2 µM; 360,000 tested, 0.18% active; note: 0% is about no effect
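Agonist-mode FDSS calcium read (Ex 480/Em 530, 1 s cycles) in 1536-well TRHR cells with fluo-8 dye, after 10-cycle baseline and 23 nL compound addition; TRH at EC20 (10 nM final) added afterwards for the enhancer phase.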
Numbers without * were called inactive; . = not tested or not shown. Rows were chosen to be rich in hits. Some 4.6% of all compounds tested hit in one or more screens of this group. Cut-off read from the data, not from the text of the source, unless noted: active = activation above about 30%; inactive = the rest.

SMILES	TRHR enhancer	D1 potentiator	D1 agonist	D1 antag	TRHR ag
Cc1ccsc1/C=C/C(=O)O	-4.2	-4.1	4.2	-7.6	1.0
CN(C)c1nc(SCC#N)nc(N(C)C)n1	-3.6	-7.7	-0.3	-74.3*	-0.1
Clc1nc(-c2n[nH]nc2Cl)n[nH]1	-0.5	-6.0	-0.1	-31.2*	0.0
CCN(CC(=O)Nc1ccc2c(c1)OCCO2)S(=O)(=O)c1ccccc1	-1.2	-1.9	1.9	5.6	0.4
Cc1nn(CCCC(=O)NCCc2ccc(Cl)cc2)c(=O)c2c1sc1ccccc12	1.9	-2.5	1.5	8.7	0.5
O=C(Nc1c(Cl)cccc1Cl)c1cc(-c2ccc3c(c2)OCO3)on1	-3.8	-1.1	6.7	-17.3	1.7
O=C(Cn1cc(SCc2c(F)cccc2Cl)c2ccccc21)N1CCCCCC1	-3.4	-3.2	8.5	-0.3	2.0
O=C(Nc1ccc(Br)cc1)c1cc(S(=O)(=O)N2CCc3ccccc32)ccc1F	1.0	-3.1	7.5	-50.1*	1.1
c1ccc(-c2cc(CSc3nc4ccccc4[nH]3)on2)cc1	-0.5	-3.8	15.7	-31.3*	-0.3
Cc1cc(C)c(O)c(NC(=S)NC(=O)Cc2ccccc2)c1	10.2	2.1	33.0*	-11.4	7.3
O=C(Cc1ccc(F)cc1)NC1CC(=O)N(c2ccc3c(c2)OCCO3)C1 (stereo unspecified)	-5.7	-1.6	0.6	.	0.0
FC(F)(F)c1ccccc1-n1c(-c2ccco2)n[nH]c1=S	-1.2	31.9*	3.4	3.7	-0.6
Cc1cc([N+](=O)[O-])nn1CCCC(=O)Nc1ccc(Cl)cc1Cl	0.9	-6.8	0.1	-38.5*	-0.3
Cc1ccc(C)c(OCc2cc(C(=O)NC3CCN(Cc4ccccc4)CC3)no2)c1	7.2	-8.2	14.7	-10.9	1.7
CCNC(=O)C1CCCN1S(=O)(=O)c1ccc2ccccc2c1 (stereo unspecified)	-0.9	-4.8	0.3	-6.1	-0.7
CCCN(C(=O)C(NC(=O)c1ccccc1)C(C)C)c1c(N)n(Cc2ccccc2)c(=O)[nH]c1=O (stereo unspecified)	-3.4	-19.6	-0.2	-76.6*	0.4
Cc1cc(C)cc(NC(=O)C(=O)NCC(c2cccnc2)N2CCN(c3ccccc3)CC2)c1 (stereo unspecified)	1.0	-2.1	3.8	6.1	0.2
Cc1ccc(NC2=C(Cl)C(=O)OC2OC(=O)c2ccccc2)c(C)c1 (stereo unspecified)	-2.2	-2.1	9.2	-50.6*	-0.4
O=C(O)CCCN1C(=O)/C(=C/c2ccc(-c3nc4ccccc4s3)o2)SC1=S	17.0	10.7	52.9*	55.5	2.0
CN(Cc1nc(-c2ccc(Cl)cc2)no1)S(=O)(=O)c1ccccc1	-0.7	0.1	2.8	-6.2	1.8
CC(=O)Nc1ccccc1-c1nc2ccccc2n(CC(=O)c2ccc(Br)cc2)c1=O	-4.3	-1.8	5.0	-6.9	-1.1
Cc1ccccc1NC(=O)COC(=O)c1ccc(S(C)(=O)=O)c([N+](=O)[O-])c1	-3.0	-1.1	1.6	-2.9	-0.4
Cc1ccc(NC(=O)CSc2nnc3ccccn23)cc1	1.5	-0.8	-0.1	-3.0	0.1
COc1ccc(/C=C2\CCCc3c2nc2ccccc2c3C(=O)OCC(=O)c2c(N)n(C)c(=O)n(C)c2=O)cc1	0.2	-1.2	-0.7	-39.6*	0.4
CCOc1ccc(C(=O)Nc2cccc3ncccc23)cc1Cl	-9.0	-6.5	4.7	-30.1*	0.0
SMILES	TRHR enhancer	D1 potentiator	D1 agonist	D1 antag	TRHR ag
Clc1ccc(-c2nc3nc4ccccc4nc3n2Cc2ccco2)cc1	-11.9	-10.4	1.9	-41.0*	-0.8
O=C(NCCOc1ccccc1)c1ccccc1[N+](=O)[O-]	4.3	-1.5	0.7	1.2	-0.2
CCOc1ccc(-c2cc(CCCC(=O)NCCc3ccc(OCC)c(OCC)c3)no2)cc1	-9.4	-4.5	8.6	-32.7*	0.0
O=C(NCCc1ccccc1F)C1CCCN1S(=O)(=O)c1ccc2ccccc2c1 (stereo unspecified)	-0.8	-15.3	40.8*	-52.9*	-0.1
COc1ccccc1Oc1nnnn1-c1ccc(C(N)=O)cc1	-1.2	2.8	0.9	-11.1	-0.1
CC(C)N(CCNCC(O)COc1ccc(C(C)(C)c2ccccc2)cc1)C(C)C (stereo unspecified)	21.6	-3.5	62.6*	-18.2	1.6
O=C(Nc1cccc(-c2ccc(N3CCOCC3)nn2)c1)c1ccccc1	3.8	0.2	0.2	15.4	0.1
Cc1cccc(N(CC(=O)NCCSCc2cccc(Cl)c2)S(=O)(=O)c2ccccc2)c1C	-16.4	-0.6	30.9*	-11.7	3.5
CN(C)c1ccc(/C=C(\C#N)C(=O)NCc2ccco2)cc1	8.4	-7.7	35.1*	-3.5	-2.6
Cc1ccc(Sc2ncccc2[N+](=O)[O-])cc1	6.6	-2.9	5.9	-17.0	-0.3
COc1ccc(C2c3cc(OC)c(OC)cc3CC(=O)N2c2cccc(C#N)c2)cc1 (stereo unspecified)	-1.1	1.9	-0.4	-6.6	0.4
CN1CCCC(CC2Oc3ccccc3Sc3ccccc32)C1 (stereo unspecified)	7.7	-11.6	48.6*	-74.2*	2.2
Cc1noc(C)c1COc1ccccc1C(=O)N(C)Cc1ccc(C(C)(C)C)cc1	-8.9	-11.4	12.8	-36.2*	2.0
Cc1cccc(Cn2ncc3c4sc(C)cc4n(C)c3c2=O)c1	8.1	4.5	2.8	8.6	0.2
O=c1c2c(nc3nc(NCc4ccccc4Cl)[nH]n13)CCC2	1.0	-0.8	2.2	-36.0*	-0.5
Cc1nc(Nc2ccccc2Cl)sc1C(=O)Nc1ccccc1	6.5	-9.8	2.5	1.4	-0.2
Cc1cc(C)cc(OCCSc2nc3ccc(NC(=O)c4cccs4)cc3s2)c1	-6.5	-0.6	8.6	4.1	0.5
CC(C)C(NC(=O)c1ccccc1F)C(=O)NCc1ccccc1 (stereo unspecified)	-4.2	-8.6	0.1	-57.3*	-0.1
CCN(CC)C(=O)Cn1cc(C(=O)C(=O)NCCc2ccccc2)c2ccccc21	-7.4	0.2	0.9	-2.8	-0.5
